Experimental data taken from PubChem BioAssay (NCATS).
Records with an inconclusive call do not appear. A call without a number means that no potency is given here. Active and inactive are the calls of the source. Calls come from the whole dose curve; as a rule, active = well fitted cell-killing curve with a large enough effect; inconclusive = small, poorly fitted or top-dose-only effect; inactive = flat fitted curve, though single readings scatter.

Experiment: qHTS of pediatric cancer cell lines to identify multiple opportunities for drug repurposing: Primary screen for BT-37 cells (AID 1347094)
Conditions: BT-37 viability, CellTiter-Glo luminescence, 48 h; series mostly up to 57.3 µM
Source text: Drug repurposing or repositioning has been offered as a strategy for drug development in oncology programs. This approach has special potential for childhood cancers and other rare or orphan diseases, where the expected return on new drug development has been a disincentive to pharmaceuticals. […] In this project we exploit the poly-pharmacology of drugs to discover new indications via phenotypic screening of a panel of 19 well-characterized cell lines derived from solid tumors seen in children and adolescents. The goal is to identify approved drugs with previously unrecognized anticancer properties that has the potential to reveal new mechanisms and biological processes involved in carcinogenesis or drug resistance. We employed a titration-based paradigm (quantitative high-throughput screening or qHTS), where all compounds were tested at multiple concentrations for their effect on cell viability. Concentration-response curves (CRCs) were derived directly from the primary screen, and both potency and efficacy values were used to identify compounds with robust bioactivity profiles. We screened the NIH Chemical Genomics Center (NCGC) Pharmaceutical Collection (NPC) and Mechanism Interrogation Plate (MIPE) small molecule collections of approved and investigational compounds against these cell lines; and measured metabolically active cells after 48 hours of compound treatment as a proxy for cell viability. […] Assay Submitter: Nathalia J. Martinez, National Center for Advancing Translational Sciences, National Institutes of Health, Rockville, MD, USA; email: natalia.martinez@nih.gov Shen, M et al. Quantitative high-throughput phenotypic screening of pediatric cancer cell lines identifies multiple opportunities for drug repurposing. Oncotarget 2017 Dec 19;9(4):4758-4772. PMID 29435139.
The cells were obtained from University of North Carolina (UNC), Pediatric Preclinical Testing Program (PPT), and Coriell Institute (CI). qHTS cell viability assay: Cells were assayed in growth media at a density of 500-1,000 cells/well. Five microliters of cells were dispensed into 1,536-well, white, solid-bottom, TC-treated plates (Greiner Bio One) using a multidrop dispenser and incubated at 37 degrees C, 5% CO2, under a humidified atmosphere for 5 hours. Twenty-three nanoliters of compounds and controls (neutral control DMSO or positive control bortezomib at final concentration of 2.3 µM) were subsequently transferred by Kalypsys pintool. For primary screens, the MIPE collection was tested at 11-point dilutions (final concentrations range from 0.78 nM to 46 µM) and the NPC collection at 8-point dilutions (final concentrations range from 0.59 nM to 46 µM). Compounds tested in follow-up screens were assayed at 11-point dilutions. Cells were incubated for 48 hours, followed by addition of 3 µL of CellTiter-Glo (Promega). After a 15 min incubation at room temperature, samples were analyzed for luminescence intensity using a ViewLux High-throughput CCD imager equipped with clear filters.
Potency is the fitted concentration of half-maximal effect.

Structure (SMILES) | Potency
O=c1[nH]c(=O)n([C@H]2C[C@@H](O)[C@@H](CO)O2)cc1I | inactive
CCCCCCCCCCCCCCCC(=O)O[C@H]1[C@@H](O)[C@@H](O)[C@@H]([C@H](NC(=O)[C@@H]2C[C@@H](CCC)CN2C)[C@H](C)Cl)O[C@@H]1SC | inactive
O=C(O)CCC=CCC[C@@H]1[C@H](N2CCCCC2)[C@@H](O)C[C@@H]1OCc1ccc(-c2ccccc2)cc1 | inactive
C#C[C@]1(O)CC[C@H]2[C@H]3CCc4cc(OC)ccc4[C@H]3CC[C@@]21C | inactive
COc1ccc(-c2oc3c(CC=C(C)C)c(O)cc(O)c3c(=O)c2O)cc1 | inactive
CC[C@]1(O)C[C@H]2CN(CCC3=c4ccccc4=N[C]3[C@@](C(=O)OC)(c3cc4c(cc3OC)N(C)[C@H]3[C@@](O)(C(N)=O)[C@H](O)[C@]5(CC)C=CCN6CC[C@]43[C@@H]65)C2)C1 | 0.122 µM (active)
COc1cccc(OC)c1-c1cc(C(=O)NC2(C(=O)O)C3CC4CC(C3)CC2C4)nn1-c1ccnc2cc(Cl)ccc12 (stereo not given) | inactive
CC[C@H](CC#N)OC(=O)N[C@@H](C)c1cccc(NC(=O)Nc2ccc(-c3cnco3)c(OC)c2)c1 | 0.485 µM (active)
CN[C@@H](C)[C@H]1[C@H](O)C[C@@]2(C)[C@@H]3CC[C@H]4C(C)(C)[C@@H](NC)CC[C@@]45C[C@@]35CC[C@]12C | inactive
CC(C)C[C@@H](C(=O)N[C@H](C(=O)OC1CCCC1)c1ccccc1)[C@H](O)C(=O)NO | 24.3 µM (active)
CCCCCCCCCCCCCC(=O)N[C@H](CO)[C@H](O)c1ccc([N+](=O)[O-])cc1 | 13.7 µM (active)
CNC1[C@H](O)C(O[C@@H]2C(O)C(O[C@H]3O[C@H]([C@@H](C)NC)CC[C@H]3N)[C@@H](N)C[C@H]2N)OC[C@]1(C)O (stereo not given in full) | inactive
Cc1cccc(Nc2nc(N[C@@H]3CCCC[C@H]3N)ncc2C(N)=O)c1 | 27.3 µM (active)
CC1=C(C(=O)Nc2cc3cn[nH]c3cc2F)C(c2ccc(C(F)(F)F)cc2)CC(=O)N1 (stereo not given) | inactive
Cc1ccccc1C(C(=O)NC1CCCCC1)N(C(=O)CNc1ccc(C#N)cc1)c1cccc(F)c1 (stereo not given) | inactive
CC(C)CNc1ccnc(NCc2csc(-c3ccccc3)n2)n1 | 24.3 µM (active)
Cc1ccc(S(=O)(=O)OCC(=O)Nc2ccc(C(=O)O)c(O)c2)cc1 | inactive
CC(=O)Nc1cccc(-n2c(=O)n(C3CC3)c(=O)c3c(Nc4ccc(I)cc4F)n(C)c(=O)c(C)c32)c1 | inactive
CNC1CCC(N(Cc2cccc(-c3ccncc3)c2)C(=O)c2sc3ccccc3c2Cl)CC1 (stereo not given) | 24.3 µM (active)
CN(C)c1nc(Cc2ccc(NC(=O)c3ccc(C(F)(F)F)cc3)cc2)nc(N(C)C)c1CC(=O)O | inactive

Structure (SMILES) | Potency
O=C(NCCCCN1CCOCC1)c1cc2ccccc2o1 | inactive
N#CC(=C1Nc2ccccc2S1)c1ccnc(OCc2ccc(CN3CCOCC3)cc2)n1 | 0.306 µM (active)
C#CCN(C)CC1=Cc2ccccc2Oc2ccccc21 | inactive
CC(NCCc1ccc(O)cc1)C(O)c1ccc(O)cc1 (stereo not given) | inactive
c1cc(OCCN2CCCCC2)cc(-c2n[nH]c3ccc(-c4ncn[nH]4)cc23)c1 | 19.3 µM (active)
CCC=CC[C@H]1C(=O)CC[C@@H]1CC(=O)OC | inactive
CN1CCC[C@H]1CCO[C@](C)(c1ccccc1)c1ccc(Cl)cc1 | inactive
CCCCN(CCCC)CC(O)c1cc(Cl)cc2c1-c1ccc(Cl)cc1C2=Cc1ccc(Cl)cc1 (stereo not given) | inactive
CN(C)CCOc1ccc(C(=C(CCCl)c2ccccc2)c2ccccc2)cc1 | inactive
O=C(O)c1nc(=O)[nH]c(=O)[nH]1 | inactive
CN[C@@H]1CN(c2ccc3c(=O)c(C(=O)O)cn(-c4nccs4)c3n2)C[C@@H]1OC | 3.35 µM (active)
CCc1cccc(CC)c1NC(=O)N1Cc2[nH]nc(NC(=O)c3ccc(N4CCN(C)CC4)cc3)c2C1 | inactive
NC(=O)c1ccc(N(C(N)=O)c2c(F)cccc2F)nc1-c1ccc(F)cc1F | inactive
NCc1c[nH]c(=S)n1[C@H]1CCc2c(F)cc(F)cc2C1 | 30.6 µM (active)
CCCCCOC(=O)Nc1nc(=O)n([C@@H]2O[C@H](C)[C@@H](O)C2O)cc1F (stereo not given in full) | inactive
Cc1cccc2c1CC[C@H](CN1CCC(c3c(Cl)cccc3Cl)CC1)C[C@@H]2O | 30.6 µM (active)
CCN1C[C@H](C)n2c(c(O)c3c(=O)n(Cc4ccc(F)c(Cl)c4)nc(C(=O)NC)c32)C1=O | inactive
COc1cc([C@H]2Oc3cc([C@H]4Oc5cc(O)cc(O)c5C(=O)[C@H]4O)ccc3O[C@H]2CO)ccc1O | inactive
Cc1ccc(NC(=O)c2ccc(CN3CCN(C)CC3)cc2)cc1Nc1nc(-c2cccnc2)cs1 | 24.3 µM (active)
COc1cc([C@@H]2c3cc4c(cc3[C@@H](O[C@@H]3O[C@@H]5CO[C@@H](C)O[C@@H]5[C@H](O)[C@@H]3O)[C@H]3COC(=O)[C@H]23)OCO4)cc(OC)c1O | 0.485 µM (active)
